CHOP inh: inhibitors of CHOP promoter induction, primary screen, cell-based, unfolded protein response, luciferase reporter; hit rate 3.8% among 220,000; inhibition, % at 10 µM; CHO-K1 CHOP-promoter luciferase, tunicamycin-induced, 15-18 h;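 active = compounds that reduced the stress-induced luciferase reporter signal by more than about 70% of percent inhibition, limit read from the data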;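 also: 0% = tunicamycin plus vehicle and 100% = wells without tunicamycin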
WT yeast gro inh: growth inhibition of WT strain, primary screen, mitochondrial fusion inhibitor project, WT and mutant strains, chemical genetic | mitochondrial fusion phenotypic screen | inhibition, % at 10 µM | hit rate 2.1% among 190,000 | AID 1362, 2008; in the data active = inhibition above about 58%; tested in S. cerevisiae
L major viab: Leishmania major promastigote growth inhibition, primary screen; inhibition, % at 10 µM; hit rate 9% among 200,000; Leishmania major promastigotes, resazurin fluorescence viability; in the data active = inhibition above about 50%;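 also: promastigotes grown with compound for 44 hours at 28 °C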
RAM inhibit: inhibitors of the yeast RAM network, primary screen, dse1pr::URA3 reporter, 5-FOA selection. S. cerevisiae dse1pr::URA3 reporter, 5-FOA growth OD615, 2 d; analog-sensitive cbk1-as2 kinase mutant strain. inhibition, % at 50 µM. hit rate 1.8% among 190,000;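 active = inhibition above a set limit, 3 SD over mean compound inhibition, cut at about 8.4% in these data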;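 also: 0% = DMSO-only wells with no growth and 100% = 10 µM 1-NA-PP1 full growth; inhibition rescues growth on 5-FOA so higher OD means more RAM inhibition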
Active calls of the source: *; / = no result shown. Sampled rows, rich in hits. Any-hit rate of the full collection: about 13%.

SMILES | CHOP inh | WT yeast gro inh | L major viab | RAM inhibit
COc1ccc(-n2cnnc2SCC(=O)Nc2cc(S(=O)(=O)N3CCCCC3)ccc2C)cc1 | -18 | -13 | 67* | 2
O=C(c1ccc2c(c1)OCCO2)N1CCN(c2ccc([N+](=O)[O-])cc2)CC1 | -1 | 2 | 2 | 0
CCC(C)(C)NC(=O)C(c1ccc(OC)cc1)N(Cc1ccco1)C(=O)CCC(=O)Nc1cc(C)on1 (stereo unspecified) | 29 | 0 | 96* | 4
N=c1sccn1CC(=O)Nc1cc(Cl)ccc1Oc1ccccc1 | 26 | -8 | 100* | 2
O=C1NN=C(c2ccccc2)CC1c1ccc(Cl)cc1Cl (stereo unspecified) | 63 | -6 | 4 | 3
Cc1cc(O)c(/C=N/Nc2ccccc2)c(=O)o1 | 30 | 11 | 76* | 0
OC(COCc1ccc(Cl)cc1)CN1CCN(CC(O)COCc2ccc(Cl)cc2)CC1 (stereo unspecified) | 88* | 58* | 100* | 1
CSc1ccc(NC(=O)CC(C)=O)cc1 | 15 | -9 | -1 | 0
CSC[C@@H]1NC(=S)N(c2ccc(C)cc2)C1=O | -46 | -7 | 28 | 1
C/C(CCC12CC3CC(CC(C3)C1)C2)=N\NC(N)=S | 41 | 78* | 100* | 1
O=C1/C(=C/c2ccccc2O)SC(=S)N1Cc1cccnc1 | 6 | 10 | 88* | 2
Cc1ccc(NC(=O)COc2ccccc2C(=O)NCCN(C)C)cc1 | 21 | 12 | 3 | 1
Cc1cccc(Nc2nc(N)c([N+](=O)[O-])c(NCCO)n2)c1 | 10 | / | / | /
O=C(NC12CC3CC(CC(C3)C1)C2)c1ccc(-c2ccc(Cl)cc2)o1 | 14 | 57 | 92* | 3
CCOC(=O)C1=C(C)N=c2s/c(=C\c3ccc(OC(C)=O)cc3)c(=O)n2C1/C=C/c1ccccc1 (stereo unspecified) | 25 | -6 | 100* | 3
CCOc1ccc(NC2=C(OC)C(=O)c3ccccc3C2=O)cc1 | 20 | 35 | 26 | 6
Cc1ccc(NC(=S)NC2CC3CCCC(C2)N3Cc2cccs2)cc1 (stereo unspecified) | -25 | -8 | 92* | 0
CC(Oc1ccc(F)cc1)C(O)CCN(C)C (stereo unspecified) | 20 | 0 | -4 | 1
CC(=O)Nc1ccc(NC(=O)C(C)OC(=O)CN(C)S(=O)(=O)c2ccc(Cl)cc2)cc1 (stereo unspecified) | -25 | -8 | -1 | 5
COC(=O)c1sccc1NC(=O)CC1C(=O)NCCN1C(=O)c1ccc(F)cc1 (stereo unspecified) | 0 | / | / | /
O=[N+]([O-])c1ccc(NC(=S)NCCc2ccccc2)cc1 | 46 | 81* | 74* | 2
CC(C)[C@@H]1CC[C@@H](C)c2c(-c3ccccc3)n[nH]c21 | 92* | 62* | 18 | -2
CCN(CC#CCC(O)(c1ccccc1)c1ccccc1)C(C)C | 27 | -19 | 87* | 0
O=C(O)C1=C(OCc2ccccc2)C(=O)NCC1 | 8 | -1 | -5 | 1
CCN1CCN(c2nc(-c3cccnc3)nc3ccccc23)CC1 | -10 | 6 | 54* | 3
SMILES | CHOP inh | WT yeast gro inh | L major viab | RAM inhibit
CCN1CCN(c2ccc(N=Cc3ccccc3O)cc2)CC1 | 7 | -4 | 0 | 0
Cc1cc(/C=C(\C#N)c2nc3ccccc3[nH]2)c(C)n1C | 42 | 14 | 39 | 2
COc1ccc(N2C(=S)NC(C)(C)CC2(C)c2ccc(OC(C)=O)cc2OC(C)=O)cc1 (stereo unspecified) | -3 | -10 | 2 | 5
CC(C)(C)c1ccccc1OCC(=O)Nc1ncn[nH]1 | 38 | -2 | 3 | 3
Fc1ccc(-c2cc3nc(-c4ccccc4)cc(N4CCOCC4)n3n2)cc1 | -29 | / | 6 | 2
CCCN1C(=O)/C(=C\C=C2/C=CN(CC)c3ccccc32)SC1=S | 50 | 59* | -2 | 2
CCCCn1c(N)c(N(CC)C(=O)c2cccc(OC)c2)c(=O)[nH]c1=O | -15 | 0 | -6 | 1
CC1CCCC(NC(=O)Cc2ccc(Br)cc2)C1C (stereo unspecified) | 33 | 2 | 5 | 2
Cc1ccsc1-c1nc(CSCC(=O)NCc2ccc3c(c2)OCO3)c(C)o1 | 81* | 8 | -3 | 0
COc1ccc(Br)cc1C(=O)Nc1ccc(Cc2ccncc2)cc1 | 22 | -6 | 81* | /
C=CCn1c(=O)c2ccc(C(=O)NCc3ccccc3)cc2n(Cc2ccccc2Cl)c1=O | 28 | 7 | 56* | 3
O=C(Nc1ccccc1Cl)C1CC(=O)N(c2ccccc2)C1 (stereo unspecified) | 9 | / | / | /
Cc1ccc(-c2noc(CSc3nnc(Cc4ccccc4)n3-c3ccc(Cl)cc3)n2)cc1 | 81* | 53 | 20 | 8.5*
COc1cccc(/C=N/Nc2ncnc3c2ncn3Cc2ccccc2)c1O | 68 | 6 | 88* | 7
NC(=O)c1cccc(CC(=O)c2ccccc2)c1 | 17 | / | / | /
CC(C)c1cccc(C(C)C)c1NC(=O)c1ccccc1 | 19 | 0 | 11 | 2
Cc1ccc(C)c(-n2[nH]c3c4c(ccc3c2=O)C(=O)c2ccccc2C4=O)c1 | 20 | 67* | 11 | 6
N=c1n(CCN2CCCCC2)c2ccccc2n1CC(O)c1cccc(Br)c1 (stereo unspecified) | 15 | -6 | 100* | 1
Cn1cnnc1Sc1ccc(C(=O)NCCC(c2ccccc2)c2ccccc2)cc1[N+](=O)[O-] | 17 | -4 | 11 | 5
O=C(O)/C=C/C(=O)Nc1ccc(S(=O)(=O)N2CCCC2)cc1 | 7 | -10 | -7 | 1
OCC1CCN(Cc2cn(Cc3ccccc3)nc2-c2cc3ccccc3o2)CC1 | -7 | 3 | 19 | 1
CCn1c(N2CCN(C(=S)NCCc3ccccc3)CC2)nc2ccccc21 | 20 | -5 | 13 | 1
COc1ccc(NC(=O)c2cc(OC)c(OC)c(OC)c2)cc1S(=O)(=O)N1CCCCC1 | 9 | -15 | 15 | 2
CCC1CCCCN1c1nc2c(C=O)c(C)nn2c2ccccc12 (stereo unspecified) | 89* | -1 | 13 | 5
O=C(Oc1ccccc1)c1cccc2cccc(C(=O)Oc3ccccc3)c12 | 4 | / | / | /
SMILES | CHOP inh | WT yeast gro inh | L major viab | RAM inhibit
O=C(CCl)Nc1ccc(-c2ccccc2)cc1 | -49 | -8 | 79* | 2
Cc1cccc(NC(=O)Nc2nnc(N3CCCCC3C)s2)c1C (stereo unspecified) | 80* | 5 | -1 | 6
Cc1ccnc(N2CCN(C(=O)CSc3nc4ccccc4nc3N3CCC(C)CC3)CC2)c1 | 0 | 27 | 3 | 0
CC1CCCCN1C(=O)c1cc(-c2ccc(Cl)c(Cl)c2)on1 (stereo unspecified) | 45 | 29 | 1 | 3
CC(C)(C)c1ccc(C(=O)N/N=C2\C3CN4CCN(C3)CC2(c2ccccc2)C4)cc1 | 15 | 98* | -4 | 0
COCCCN1CN(S(=O)(=O)c2cccs2)c2nc3ccccc3nc21 | 15 | / | / | /
O=C(CSc1cc(Cl)ccc1Cl)NCC(=O)Nc1ccc(F)c(F)c1F | 72* | -5 | -6 | 9.4*
Cc1cc(C)c(OCC(=O)Nc2nc3ccccc3[nH]2)c(C)c1 | 10 | -2 | -3 | 4
O=C(Nc1ccncc1)c1ccc2c(c1)S(=O)(=O)c1ccccc1C2=O | 24 | -17 | 100* | 2
COc1ccc(S(=O)(=O)N2CCC(C(=O)Nc3ccc(F)cc3)CC2)c2cccnc12 | 0 | -29 | 14 | 2
CC1CCCN(C(=O)C2CCN(CCCc3ccccc3)CC2)C1 (stereo unspecified) | 36 | -6 | 81* | 1
O=C(NCC1(N2CCOCC2)CCCCC1)c1cccc(S(=O)(=O)N2CCc3ccccc3C2)c1 | 37 | 0 | 64* | -1
COCCNCCCOc1ccc(Br)cc1Cl | -20 | 4 | 81* | 1
